From PubChem BioAssay (NCATS)
Inconclusive results are not listed. This is one part of the list. Active and inactive are the calls of the source. Calls come from the whole dose curve; as a rule, active = well fitted curve in the direction sought with a large enough effect; inconclusive = small, poorly fitted or top-dose-only effect, or another doubt; inactive = no such curve, though single readings can be large; an effect the other way counts as inactive or inconclusive.

Tests used:
[1] = target: ATP-dependent DNA helicase Q1 (Homo sapiens) (UniProt P46063); assay: qHTS Validation Assay for Inhibitors of RecQ-Like Dna Helicase 1 (RECQ1) (AID 2353); note: potency is the fitted concentration of half-maximal effect
Chain of ATP-dependent DNA helicase Q1 (Homo sapiens) (P46063 whole entry, looked up): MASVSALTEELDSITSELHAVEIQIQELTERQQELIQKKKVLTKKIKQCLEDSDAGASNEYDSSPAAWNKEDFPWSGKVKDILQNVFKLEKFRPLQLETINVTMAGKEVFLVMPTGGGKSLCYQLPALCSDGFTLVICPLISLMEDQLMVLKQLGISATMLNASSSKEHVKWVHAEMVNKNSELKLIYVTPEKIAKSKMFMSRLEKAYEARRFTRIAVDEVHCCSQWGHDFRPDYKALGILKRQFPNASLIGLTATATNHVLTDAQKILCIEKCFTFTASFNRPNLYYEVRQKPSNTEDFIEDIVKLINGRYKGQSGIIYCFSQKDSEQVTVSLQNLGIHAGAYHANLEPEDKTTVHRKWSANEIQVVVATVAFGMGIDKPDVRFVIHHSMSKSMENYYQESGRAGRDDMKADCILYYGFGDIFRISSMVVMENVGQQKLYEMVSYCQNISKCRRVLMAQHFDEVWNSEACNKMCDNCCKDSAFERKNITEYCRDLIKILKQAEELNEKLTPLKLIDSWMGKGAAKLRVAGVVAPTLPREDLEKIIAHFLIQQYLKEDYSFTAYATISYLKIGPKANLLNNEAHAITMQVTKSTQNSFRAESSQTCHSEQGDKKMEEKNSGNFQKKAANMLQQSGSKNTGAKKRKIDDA
Procedure, shortened: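 50 nM RECQ1T1 preincubated 15 min with compound in Tris pH 8.0 buffer with MgCl2, DTT, Tween-20 and 2.5 ug/ml poly(dI-dC); started with 200 nM TAMRA/BHQ-2 forked duplex and 2 mM ATP. Unwinding read as fluorescence (525/598 nm), two reads 2 h apart.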

[2] = Cytometric Cell-Based qHTS for Inhibitors of the mTORC1 Signaling Pathway in MEF (Tsc2-/-, p53-/-) Cells (AID 2660);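 note: percent of cells above a phospho-rpS6 to PI ratio cutoff in each well; series mostly up to about 38 µM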
Procedure, shortened: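 Tsc2-/-, p53-/- MEFs (empty vector) exposed to compound 24 h at 37 C, fixed, stained with Alexa-488 anti-phospho-rpS6 Ser235/236 and propidium iodide. Acumen laser scanning; phospho-S6/PI ratio thresholded against 7.5 nM rapamycin, reported as % positive cells.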

[3] = High Content Imaging Cell-Based qHTS for Inhibitors of the mTORC1 Signaling Pathway in MEF (Tsc2-/-, p53-/-) Cells (AID 2666);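 note: percent of cells scored positive for phospho-rpS6 Ser235/236 immunostaining by imaging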
Procedure, shortened: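 Phospho-rpS6 (Ser235/236) immunofluorescence, normalized and scored as % positive cells using rapamycin and DMSO controls, was read in empty-vector Tsc2-/-, p53-/- MEFs after 24 h compound exposure at 37 C; propidium iodide counted cells.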

[4] = target: RecQ-like DNA helicase BLM (Homo sapiens) (UniProt P54132); assay: qHTS Validation Assay for Inhibitors of Bloom's syndrome helicase (BLM) (AID 2364); note: potency is the fitted concentration of half-maximal effect
Chain of RecQ-like DNA helicase BLM (Homo sapiens) (P54132 whole entry, looked up): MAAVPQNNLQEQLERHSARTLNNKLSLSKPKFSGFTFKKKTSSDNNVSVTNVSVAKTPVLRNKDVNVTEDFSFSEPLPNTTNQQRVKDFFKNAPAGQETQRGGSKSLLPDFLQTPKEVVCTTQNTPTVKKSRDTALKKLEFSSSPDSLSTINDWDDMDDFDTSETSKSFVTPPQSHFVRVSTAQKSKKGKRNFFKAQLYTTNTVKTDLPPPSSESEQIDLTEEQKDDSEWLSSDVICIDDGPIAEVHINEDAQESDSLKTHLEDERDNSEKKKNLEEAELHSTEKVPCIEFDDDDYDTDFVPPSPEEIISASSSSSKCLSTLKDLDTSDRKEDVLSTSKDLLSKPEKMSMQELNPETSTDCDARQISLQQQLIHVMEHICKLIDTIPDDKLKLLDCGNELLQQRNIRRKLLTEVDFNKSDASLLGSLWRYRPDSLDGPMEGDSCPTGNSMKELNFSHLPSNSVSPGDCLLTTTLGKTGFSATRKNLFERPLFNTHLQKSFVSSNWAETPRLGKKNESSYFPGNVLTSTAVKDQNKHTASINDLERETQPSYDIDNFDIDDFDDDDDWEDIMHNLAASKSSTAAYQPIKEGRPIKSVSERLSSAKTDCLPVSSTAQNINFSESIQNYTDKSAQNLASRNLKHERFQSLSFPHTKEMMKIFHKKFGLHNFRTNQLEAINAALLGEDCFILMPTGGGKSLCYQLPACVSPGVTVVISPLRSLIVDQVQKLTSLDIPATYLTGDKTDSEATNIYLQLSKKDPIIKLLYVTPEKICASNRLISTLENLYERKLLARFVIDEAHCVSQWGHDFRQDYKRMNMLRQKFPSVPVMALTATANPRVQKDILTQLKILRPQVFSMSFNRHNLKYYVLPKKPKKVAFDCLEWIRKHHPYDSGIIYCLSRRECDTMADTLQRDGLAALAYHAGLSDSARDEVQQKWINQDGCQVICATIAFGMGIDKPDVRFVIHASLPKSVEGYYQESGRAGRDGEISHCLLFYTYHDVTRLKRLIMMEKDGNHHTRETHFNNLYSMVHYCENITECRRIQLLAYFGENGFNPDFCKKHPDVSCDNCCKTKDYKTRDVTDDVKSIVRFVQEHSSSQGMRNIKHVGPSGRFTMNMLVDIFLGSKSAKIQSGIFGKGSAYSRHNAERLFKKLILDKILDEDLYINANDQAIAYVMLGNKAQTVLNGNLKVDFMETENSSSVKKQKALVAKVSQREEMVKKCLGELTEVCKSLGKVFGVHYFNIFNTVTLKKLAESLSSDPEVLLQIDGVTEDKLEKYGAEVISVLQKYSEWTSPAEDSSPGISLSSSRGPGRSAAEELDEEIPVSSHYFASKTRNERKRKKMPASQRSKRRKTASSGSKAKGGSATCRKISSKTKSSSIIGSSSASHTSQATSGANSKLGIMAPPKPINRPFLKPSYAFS
Procedure, shortened: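 50 nM BLM preincubated 15 min at room temperature with compound in pH 8.0 Tris buffer containing 2.5 ug/ml poly(dI-dC); started with 200 nM TAMRA/BHQ-2 forked duplex and 2 mM ATP (final). Unwinding read as TAMRA fluorescence increase, two reads 2 h apart.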

[5] = High Content Imaging Cell-Based qHTS for Inhibitors of the mTORC1 Signaling Pathway in MEF Cells (AID 2667);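 note: Tsc2-/- p53-/- MEFs stably re-expressing wild-type Tsc2 exposed 24 h; series mostly up to about 38 µM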
Procedure, shortened: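 WT MEFs (Tsc2-/-, p53-/- re-expressing Tsc2), in DMEM + 10% FBS, were treated with compound for 24 h at 37 C. Cells were then fixed and stained for phospho-rpS6 Ser235/236 with propidium iodide as cell count. Values are % positive cells, with thresholds set against rapamycin-treated cells.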

[6] = Validation screen for small molecules that induce DNA re-replication in MCF 10A normal breast cells (AID 463097); note: nearly all actives have a fitted effect of over 60% in size; note: potency is the fitted concentration of half-maximal effect
Procedure, shortened: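 Read-out is Hoechst total nuclear intensity by fluorescence scanning imager, flagging increased high-DNA-content nuclei. Compounds were incubated with MCF 10A cells for 48 hr (37 C, 5% CO2) before 40 min staining.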

[7] = target: Ferritin light chain (Equus caballus) (UniProt P02791); assay: qHTS Validation Assay for Identification of Novel General Anesthetics (AID 2323); note: series mostly up to about 77 µM
Chain of Ferritin light chain (Equus caballus) (P02791 2-175 limits assumed): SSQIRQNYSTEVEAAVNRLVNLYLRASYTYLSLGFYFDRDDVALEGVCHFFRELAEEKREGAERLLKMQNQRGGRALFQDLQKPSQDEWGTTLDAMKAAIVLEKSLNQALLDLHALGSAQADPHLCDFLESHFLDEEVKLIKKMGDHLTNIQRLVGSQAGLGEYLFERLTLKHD
Procedure, shortened: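 Competitive displacement of the profluorescent anesthetic 1-AMA (50% saturated, PBS) from 10 uM apoferritin, 10 min, room temperature. Activity is normalized 380/535 nm fluorescence; concentration-response fitted with a four-parameter Hill equation.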

[8] = Cytometry Cell-Based qHTS for Inhibitors of the mTORC1 Signaling Pathway in MEF cells (AID 2668); note: potency is the fitted concentration of half-maximal effect
Procedure, shortened: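 Phospho-rpS6 (Ser235/236) immunofluorescence over PI signal, scored as % positive cells using thresholds from 7.5 nM rapamycin and DMSO wells, after 24 h compound exposure of WT-Tsc2-rescued Tsc2-/-, p53-/- MEFs. PI cell count recorded for viability.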

[9] = target: Endonuclease 4 (Escherichia coli (strain K12)) (UniProt P0A6C1); assay: Counterscreen for APE1 Inhibitors: qHTS Assay for Inhibitors of Endonuclease IV (AID 2565); note: potency is the fitted concentration of half-maximal effect
Procedure, shortened: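 Cleavage of a quenched abasic-site DNA duplex (50 nM, 5'-TAMRA, 3'-BHQ-2) by 2 nM enzyme is followed as fluorescence increase. Compounds are preincubated with enzyme 15 min at room temperature before substrate addition.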

[10] = target: DNA repair nuclease/redox regulator APEX1 (Homo sapiens) (UniProt P27695); assay: Confirmation qHTS Assay for Inhibitors of the Human Apurinic/apyrimidinic Endonuclease 1 (APE1) (AID 2572); note: potency is the fitted concentration of half-maximal effect; nearly all actives have a fitted effect of over 30% in size
Chain of DNA repair nuclease/redox regulator APEX1 (Homo sapiens) (P27695 whole entry, looked up): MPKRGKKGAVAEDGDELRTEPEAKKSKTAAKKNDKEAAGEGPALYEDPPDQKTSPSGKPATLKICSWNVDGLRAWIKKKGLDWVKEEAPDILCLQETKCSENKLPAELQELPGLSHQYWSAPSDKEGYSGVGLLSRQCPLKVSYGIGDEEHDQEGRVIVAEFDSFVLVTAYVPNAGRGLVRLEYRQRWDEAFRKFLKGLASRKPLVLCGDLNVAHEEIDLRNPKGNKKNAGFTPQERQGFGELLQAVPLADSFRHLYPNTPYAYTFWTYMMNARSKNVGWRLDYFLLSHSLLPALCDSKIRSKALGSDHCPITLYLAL
Procedure, shortened: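 Readout: kinetic fluorescence (Ex 525, Em 598 nm) from APE1 incision of a 5'-TAMRA, 3'-BHQ-2 duplex containing a THF abasic site at 50 nM final. Compound preincubation 15 min, room temperature.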

Measured: Potency

O=C1O/C(=C/Br)CCC1c1cccc2ccccc12 (stereo unspecified)
inactive: [1] | [2] | [3]

N#C/C(=C\c1c[nH]c2ccccc12)C(=O)c1ccc(O)c(O)c1
active: [1] 8.91 µM | [4] 11.2 µM
inactive: [2] | [3] | [5] | [6]

CN(C)c1nc2c(Br)c(Br)c(Br)c(Br)c2[nH]1
inactive: [1] | [2] | [3]

CC(C)(C)NCC(O)COc1nsnc1N1CCOCC1 (stereo unspecified)
inactive: [7] | [1] | [6]

C#CCN1C(C)=C(C(=O)OC)C(c2cccc([N+](=O)[O-])c2)C(C(=O)OCC)=C1C (stereo unspecified)
inactive: [1] | [2] | [3] | [5] | [8]

COc1ccccc1CNCCCCCCNCCCCCCCCNCCCCCCNCc1ccccc1OC
active: [4] 17.8 µM
not listed: [1] | [9] | [10]
inactive: all other assays above

C[N+](C)(CCCCCC[N+](C)(C)CCCN1C(=O)c2cccc3cccc(c23)C1=O)CCCN1C(=O)c2cccc3cccc(c23)C1=O
active: [9] 3.55 µM | [10] 4.47 µM
not listed: [7]
inactive: all other assays above

N.N.O=C(O)C1(C(=O)O)CCC1.[Pt]
inactive: [7] | [1] | [6]

C[C@@H](NC(=O)/C(C#N)=C/c1ccc(O)c(O)c1)c1ccccc1
inactive: [1] | [2] | [3] | [5]

O=C(Nc1ccccc1)c1cc([N+](=O)[O-])ccc1Cl
inactive: [1] | [4] | [2] | [3] | [5] | [6]

COC(=O)c1c(C)[nH]c(C)c1C(=O)c1ccccc1Cc1ccccc1
inactive: [1] | [2] | [3] | [5] | [8] | [6]

O=C(/C=C/c1ccc(O)c(O)c1)OCCc1ccccc1
active: [8] 3.29 µM
inactive: [7] | [1] | [3]

Cc1ccc(O)c(N=Nc2ccccc2)n1
not listed: [7] | [9] | [10]
inactive: all other assays above

N#C/C(=C\c1ccc(O)c(O)c1)C(=O)c1ccc(O)c(O)c1
inactive: [2] | [3] | [5] | [8] | [6]
active: [1] 0.282 µM | [4] 8.91 µM

Brc1c(Br)c(Br)c2n[nH]nc2c1Br
inactive: [1] | [2] | [3] | [5] | [8]

COc1cc(OC)c(/C=C2/C(=O)Nc3ccccc32)c(OC)c1
inactive: [1] | [2] | [3] | [5] | [8]

C=C/C(C)=C/[C@@]1(C)SC(=O)C(C)=C1O
inactive: [7] | [6]
active: [1] 8.91 µM

N#C/C(=C\c1ccc(O)c(O)c1)C(=O)NCc1ccccc1
active: [6] 8.91 µM
inactive: [1] | [2] | [3] | [5]

CCCCCCCCCCCCCCCCCC(=O)OC(CC(=O)O)C[N+](C)(C)C (stereo unspecified)
inactive: [1] | [4] | [2] | [3] | [5] | [8]

CN=c1nc(-c2ccccc2)n(-c2ccccc2)s1
active: [6] 11.2 µM
inactive: [7] | [1] | [3] | [5]

O=C(c1cc(O)c(O)c([N+](=O)[O-])c1)c1ccccc1F
inactive: [1] | [2] | [3] | [5] | [8]

NC[C@@H]1O[C@H](C23CC4CC(CC(C4)C2)C3)Cc2c1ccc(O)c2O
inactive: [1] | [4] | [3]

Cn1cc(C2=C(c3ccc(Cl)cc3Cl)C(=O)NC2=O)c2ccccc21
inactive: [4]

CCN(CC)c1ncnc2c1ncn2[C@@H]1O[C@H](COP(=O)(O)OP(=O)(O)C(Br)(Br)P(=O)(O)O)[C@@H](O)[C@H]1O
inactive: [2] | [3] | [5] | [8]

C[N+]1(C)C2CC(OC(=O)[C@H](CO)c3ccccc3)CC1C1OC12 (stereo partly specified)
inactive: [2] | [3] | [5] | [8]

CSc1nc(N)c2ncn([C@@H]3O[C@H](COP(=O)(O)OP(=O)(O)OP(=O)(O)O)[C@@H](O)[C@H]3O)c2n1
inactive: [2] | [3] | [5] | [8]

CC1OC1P(=O)(O)O (stereo unspecified)
inactive: [2] | [3] | [5] | [8]

OC[C@H]1O[C@@H](n2cnc3c(NC4CCCC4)ncnc32)[C@H](O)[C@@H]1O
inactive: [2] | [3] | [5] | [8]
